{
  "source": "the supplement of paper PMC11006884",
  "note": "Of roughly 6,500 targets only a part is listed; those with a hit were picked by preference. About 2% of all pairs of compound and target were hits.",
  "data": [
    {"compound": "COC(=O)C#Cc1ccccc1 [methyl 3-phenylpropiolate]", "assay": "log2 ratio of iodoacetamide-alkyne labeling of the cysteine site, DMSO over compound (competition); higher = stronger covalent engagement of the cysteine by the compound, active = 1 or more", "conditions": "500 µM; treatment time 1 h; system: HEK293T cell lysate", "how_it_was_run": "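HEK293T lysate (2 mg/mL) was treated with DMSO or electrophile (500 µM, 1 h, ambient temperature), then iodoacetamide alkyne (1 h), clicked to sCIP-TMT reagents, pooled, trypsin-digested overnight at 37 °C, streptavidin-enriched and acid-eluted. Peptides were run on Orbitrap Eclipse LC-MS/MS with FAIMS and quantified in FragPipe. The log2 competition ratio per cysteine is mean control-channel over mean compound-channel reporter intensity. Duplicate channels and three replicates were used, and cysteines quantified in only one replicate were excluded.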", "values": [
      {"target": "GSTK1 C176 (UniProt Q9Y2Q3)", "log2 ratio of iodoacetamide-alkyne labeling": "0.387 (inactive)"},
      {"target": "ASPSCR1 C225 (UniProt Q9BZE9)", "log2 ratio of iodoacetamide-alkyne labeling": "1.02 (active)"},
      {"target": "TANC1 C1594 (UniProt Q9C0D5)", "sequence (Q9C0D5 whole entry, looked up)": "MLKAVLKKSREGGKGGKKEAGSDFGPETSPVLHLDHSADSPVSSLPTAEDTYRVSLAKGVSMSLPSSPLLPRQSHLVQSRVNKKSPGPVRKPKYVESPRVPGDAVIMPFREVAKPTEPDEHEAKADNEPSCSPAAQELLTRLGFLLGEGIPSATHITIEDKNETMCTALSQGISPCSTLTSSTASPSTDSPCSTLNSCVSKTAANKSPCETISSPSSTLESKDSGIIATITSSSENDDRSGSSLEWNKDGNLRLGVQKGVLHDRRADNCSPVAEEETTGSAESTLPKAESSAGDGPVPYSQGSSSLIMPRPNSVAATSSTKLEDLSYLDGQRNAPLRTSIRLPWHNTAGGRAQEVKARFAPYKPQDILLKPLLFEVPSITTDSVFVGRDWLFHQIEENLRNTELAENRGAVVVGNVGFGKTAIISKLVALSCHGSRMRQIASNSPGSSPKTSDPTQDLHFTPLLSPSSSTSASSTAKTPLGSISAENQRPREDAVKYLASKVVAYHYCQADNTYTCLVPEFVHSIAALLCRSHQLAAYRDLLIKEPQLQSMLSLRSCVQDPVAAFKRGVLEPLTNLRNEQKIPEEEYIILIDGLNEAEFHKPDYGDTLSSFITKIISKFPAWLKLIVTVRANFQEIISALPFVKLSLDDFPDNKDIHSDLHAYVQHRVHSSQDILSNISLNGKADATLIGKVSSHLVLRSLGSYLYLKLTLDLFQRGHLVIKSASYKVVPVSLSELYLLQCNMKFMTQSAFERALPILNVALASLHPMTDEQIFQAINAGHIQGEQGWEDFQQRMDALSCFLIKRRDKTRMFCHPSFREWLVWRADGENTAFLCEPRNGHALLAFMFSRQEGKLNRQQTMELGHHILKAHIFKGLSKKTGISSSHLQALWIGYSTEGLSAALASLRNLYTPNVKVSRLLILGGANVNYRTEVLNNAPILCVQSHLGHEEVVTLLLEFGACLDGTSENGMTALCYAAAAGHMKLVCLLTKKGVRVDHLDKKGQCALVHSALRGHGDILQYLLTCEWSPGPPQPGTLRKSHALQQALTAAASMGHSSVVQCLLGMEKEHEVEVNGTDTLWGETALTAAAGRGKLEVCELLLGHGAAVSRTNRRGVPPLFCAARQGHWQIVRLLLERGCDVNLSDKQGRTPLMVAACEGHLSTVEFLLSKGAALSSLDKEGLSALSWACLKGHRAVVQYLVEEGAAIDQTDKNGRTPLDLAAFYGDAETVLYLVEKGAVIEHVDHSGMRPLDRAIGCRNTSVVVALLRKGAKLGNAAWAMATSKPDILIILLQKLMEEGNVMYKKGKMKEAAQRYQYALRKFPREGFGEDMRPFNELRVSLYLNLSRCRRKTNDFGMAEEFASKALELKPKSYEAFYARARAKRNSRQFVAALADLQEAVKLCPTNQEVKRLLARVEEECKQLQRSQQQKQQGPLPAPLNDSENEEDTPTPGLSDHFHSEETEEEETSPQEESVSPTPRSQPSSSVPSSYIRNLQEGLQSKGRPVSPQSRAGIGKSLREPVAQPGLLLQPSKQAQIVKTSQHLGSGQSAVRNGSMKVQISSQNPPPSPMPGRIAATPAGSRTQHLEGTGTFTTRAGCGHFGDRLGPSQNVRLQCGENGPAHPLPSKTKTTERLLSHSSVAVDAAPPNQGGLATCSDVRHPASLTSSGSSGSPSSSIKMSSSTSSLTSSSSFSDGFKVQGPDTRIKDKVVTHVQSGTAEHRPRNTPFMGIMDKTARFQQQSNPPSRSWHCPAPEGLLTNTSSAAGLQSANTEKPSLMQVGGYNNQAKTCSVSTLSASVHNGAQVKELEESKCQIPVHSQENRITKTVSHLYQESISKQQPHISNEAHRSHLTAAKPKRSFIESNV", "log2 ratio of iodoacetamide-alkyne labeling": "1.06 (active)"},
      {"target": "BCAP29 C171 (UniProt Q9UHQ4)", "log2 ratio of iodoacetamide-alkyne labeling": "1.1 (active)"},
      {"target": "RNPEP C181 (UniProt Q9H4A4)", "log2 ratio of iodoacetamide-alkyne labeling": "0.0149 (inactive)"},
      {"target": "SRP68 C247 (UniProt Q9UHB9)", "sequence (Q9UHB9 whole entry, looked up)": "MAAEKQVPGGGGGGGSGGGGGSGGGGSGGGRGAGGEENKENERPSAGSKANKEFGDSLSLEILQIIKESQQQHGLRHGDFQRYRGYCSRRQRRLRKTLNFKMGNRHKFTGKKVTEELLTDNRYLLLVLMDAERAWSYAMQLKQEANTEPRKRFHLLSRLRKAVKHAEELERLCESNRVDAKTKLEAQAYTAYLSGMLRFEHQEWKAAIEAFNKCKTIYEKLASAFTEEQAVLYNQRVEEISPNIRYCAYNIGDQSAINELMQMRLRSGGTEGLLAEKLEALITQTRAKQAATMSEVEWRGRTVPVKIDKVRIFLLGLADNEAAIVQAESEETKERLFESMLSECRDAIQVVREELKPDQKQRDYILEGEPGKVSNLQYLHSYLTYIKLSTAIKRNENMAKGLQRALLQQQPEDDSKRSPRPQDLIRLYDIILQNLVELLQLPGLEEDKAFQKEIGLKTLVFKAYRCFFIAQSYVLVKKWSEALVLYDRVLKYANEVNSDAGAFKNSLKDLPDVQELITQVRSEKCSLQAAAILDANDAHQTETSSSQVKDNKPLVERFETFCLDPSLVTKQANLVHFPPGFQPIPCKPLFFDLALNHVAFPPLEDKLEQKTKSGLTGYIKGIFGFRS", "log2 ratio of iodoacetamide-alkyne labeling": "0.197 (inactive)"},
      {"target": "CARS2 C526 (UniProt Q9HA77)", "log2 ratio of iodoacetamide-alkyne labeling": "0.206 (inactive)"},
      {"target": "IARS2 C91 (UniProt Q9NSE4)", "log2 ratio of iodoacetamide-alkyne labeling": "0.81 (inactive)"},
      {"target": "AIM1 C976 (UniProt Q9Y4K1)", "sequence (Q9Y4K1 whole entry, looked up)": "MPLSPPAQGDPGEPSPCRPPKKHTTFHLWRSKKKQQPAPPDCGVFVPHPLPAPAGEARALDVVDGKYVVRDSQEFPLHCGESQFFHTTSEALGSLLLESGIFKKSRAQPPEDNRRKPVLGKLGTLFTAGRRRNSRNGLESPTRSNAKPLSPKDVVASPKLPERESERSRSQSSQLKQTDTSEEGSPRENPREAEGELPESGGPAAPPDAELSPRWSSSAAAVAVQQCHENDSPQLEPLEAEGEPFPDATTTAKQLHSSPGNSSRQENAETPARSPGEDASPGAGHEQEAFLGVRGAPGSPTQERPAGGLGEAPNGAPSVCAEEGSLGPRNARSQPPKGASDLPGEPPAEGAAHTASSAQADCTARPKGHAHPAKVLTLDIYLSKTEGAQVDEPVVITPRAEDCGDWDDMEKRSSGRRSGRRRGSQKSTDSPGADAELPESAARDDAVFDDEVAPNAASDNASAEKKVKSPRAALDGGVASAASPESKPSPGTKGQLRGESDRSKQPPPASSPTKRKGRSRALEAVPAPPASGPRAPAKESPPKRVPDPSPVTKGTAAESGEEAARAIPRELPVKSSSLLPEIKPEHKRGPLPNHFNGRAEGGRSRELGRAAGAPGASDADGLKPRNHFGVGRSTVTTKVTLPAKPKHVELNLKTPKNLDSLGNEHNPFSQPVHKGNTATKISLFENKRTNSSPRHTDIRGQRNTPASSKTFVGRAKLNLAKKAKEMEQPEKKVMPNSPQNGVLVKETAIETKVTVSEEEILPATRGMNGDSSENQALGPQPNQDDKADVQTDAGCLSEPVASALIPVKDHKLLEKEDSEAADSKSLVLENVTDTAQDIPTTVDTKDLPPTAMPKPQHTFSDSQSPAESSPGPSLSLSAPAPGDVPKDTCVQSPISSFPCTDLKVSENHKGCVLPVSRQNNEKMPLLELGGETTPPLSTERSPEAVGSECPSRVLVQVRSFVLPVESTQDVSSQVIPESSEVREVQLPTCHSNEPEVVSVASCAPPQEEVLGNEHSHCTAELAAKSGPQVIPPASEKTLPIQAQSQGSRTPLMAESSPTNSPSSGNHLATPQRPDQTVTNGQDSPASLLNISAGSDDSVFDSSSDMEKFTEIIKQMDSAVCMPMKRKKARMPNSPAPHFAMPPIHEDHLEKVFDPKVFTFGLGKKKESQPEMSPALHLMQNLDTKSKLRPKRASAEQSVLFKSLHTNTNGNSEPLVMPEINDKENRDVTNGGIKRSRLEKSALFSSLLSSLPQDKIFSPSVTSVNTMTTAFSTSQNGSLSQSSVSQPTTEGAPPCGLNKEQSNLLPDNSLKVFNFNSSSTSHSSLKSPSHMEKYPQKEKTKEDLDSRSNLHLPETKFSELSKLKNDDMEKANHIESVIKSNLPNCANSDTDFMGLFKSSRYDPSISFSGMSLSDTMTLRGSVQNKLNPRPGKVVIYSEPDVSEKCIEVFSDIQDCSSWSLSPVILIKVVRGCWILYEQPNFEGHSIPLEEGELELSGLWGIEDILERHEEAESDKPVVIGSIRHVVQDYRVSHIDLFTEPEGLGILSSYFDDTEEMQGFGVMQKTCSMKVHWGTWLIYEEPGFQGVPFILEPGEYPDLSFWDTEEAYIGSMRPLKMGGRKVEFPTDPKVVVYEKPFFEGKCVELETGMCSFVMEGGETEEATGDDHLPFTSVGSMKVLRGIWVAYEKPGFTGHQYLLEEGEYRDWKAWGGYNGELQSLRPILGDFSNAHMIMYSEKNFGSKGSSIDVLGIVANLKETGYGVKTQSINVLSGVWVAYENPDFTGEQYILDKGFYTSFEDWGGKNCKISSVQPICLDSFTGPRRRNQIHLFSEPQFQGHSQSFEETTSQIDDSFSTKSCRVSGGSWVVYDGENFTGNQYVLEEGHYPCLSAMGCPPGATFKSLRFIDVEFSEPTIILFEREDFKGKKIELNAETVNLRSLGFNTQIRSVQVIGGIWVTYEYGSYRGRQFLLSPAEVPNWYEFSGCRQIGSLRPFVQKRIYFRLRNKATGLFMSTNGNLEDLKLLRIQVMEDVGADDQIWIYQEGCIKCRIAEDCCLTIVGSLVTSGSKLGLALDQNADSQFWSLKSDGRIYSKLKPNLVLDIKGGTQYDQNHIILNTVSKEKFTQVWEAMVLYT", "log2 ratio of iodoacetamide-alkyne labeling": "0.347 (inactive)"},
      {"target": "MAGED2 C516 (UniProt Q9UNF1)", "log2 ratio of iodoacetamide-alkyne labeling": "0.293 (inactive)"},
      {"target": "ATG3 C182 (UniProt Q9NT62)", "log2 ratio of iodoacetamide-alkyne labeling": "0.632 (inactive)"},
      {"target": "OSBPL3 C203 (UniProt Q9H4L5)", "log2 ratio of iodoacetamide-alkyne labeling": "0.76 (inactive)"},
      {"target": "SETD2 C958 (UniProt Q9BYW2)", "log2 ratio of iodoacetamide-alkyne labeling": "1.02 (active)"},
      {"target": "SMYD3 C421 (UniProt Q9H7B4)", "log2 ratio of iodoacetamide-alkyne labeling": "0.00903 (inactive)"},
      {"target": "FTO C326 (UniProt Q9C0B1)", "sequence (Q9C0B1 whole entry, looked up)": "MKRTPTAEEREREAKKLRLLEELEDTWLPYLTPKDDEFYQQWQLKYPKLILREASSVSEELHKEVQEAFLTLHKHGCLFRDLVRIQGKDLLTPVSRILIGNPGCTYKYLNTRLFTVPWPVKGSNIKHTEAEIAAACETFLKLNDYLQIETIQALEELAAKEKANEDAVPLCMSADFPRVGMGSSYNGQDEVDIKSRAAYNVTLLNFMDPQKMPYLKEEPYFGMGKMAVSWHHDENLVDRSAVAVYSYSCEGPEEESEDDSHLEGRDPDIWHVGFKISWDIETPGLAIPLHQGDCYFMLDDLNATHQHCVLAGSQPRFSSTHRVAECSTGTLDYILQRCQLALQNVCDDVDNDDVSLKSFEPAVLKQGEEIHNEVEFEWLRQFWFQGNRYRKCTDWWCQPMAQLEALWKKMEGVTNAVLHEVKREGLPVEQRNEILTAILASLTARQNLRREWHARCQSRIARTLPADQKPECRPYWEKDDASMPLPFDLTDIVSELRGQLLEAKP", "log2 ratio of iodoacetamide-alkyne labeling": "0.0865 (inactive)"},
      {"target": "DDX20 C524 (UniProt Q9UHI6)", "log2 ratio of iodoacetamide-alkyne labeling": "0.6 (inactive)"},
      {"target": "MACF1 C5049 (UniProt Q9UPN3)", "log2 ratio of iodoacetamide-alkyne labeling": "0.311 (inactive)"}
    ]}
  ]
}
